KB-3-1 cytotox = kills parental KB-3-1 adenocarcinoma cells. Potency, µM (doses to about 46.1 µM), usual class: cytotoxic. KB-3-1 viability, CellTiter-Glo ATP luminescence, 72 h. actives 1.4% (n = 400,000); also: nearly all actives have a fitted effect of over 60% in size
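Cytotoxicity in the drug-sensitive parental line KB-3-1 was scored as loss of CellTiter-Glo luminescence following 72 h incubation with compound. Values come from curve fitting of normalized concentration-response data.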
SW480 rereplic = DNA re-replication induction in SW480 cells | SW480 DNA re-replication, Hoechst DNA content imaging, 48 h | actives 1.8% (n = 340,000) | AID 624297 | Potency, µM (highest dose often 46.1 µM), hits mostly activators; also: nearly all actives have a fitted effect of over 55% in size
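Per well, 250 cells were exposed to pinned compound for 48 hr. Nuclear DNA was visualised with Hoechst (40 min, 37 C) and total object intensity recorded by fluorescence scanning.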
KB-V1 MDR tox = kills drug-selected multidrug resistant KB-V1 cells. KB-V1 MDR cells viability, CellTiter-Glo, 72 h. Potency, µM (highest dose often 46.1 µM), hits mostly cytotoxic. actives 3.4% (n = 400,000); also: nearly all actives have a fitted effect of over 60% in size
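Drug-selected KB-V1 cells, grown in DMEM lacking phenol red with 10% FBS, receive compound titrations; after three days at 37 degrees C, surviving cell ATP is quantified by CellTiter-Glo luminescence and responses normalized and curve-fitted.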
PINK1 modulator = modulators of PINK1 expression | AID 624263 | Potency, µM (titrated, usually from 76.6 µM), most hits filed as activators | PINK1 immunofluorescence, high-content cytometry, 24 h | actives 0.2% (n = 410,000); active = well fitted activation curve with a large enough effect; inconclusive = small, poorly fitted or top-dose-only effect; cell line not stated here; also: nearly all actives have a fitted effect of over 65% in size
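A stable cell line was treated with compounds at 5 concentrations for 24 hours, with CCCP as control. PINK1 levels and mitochondrial localization were measured by immunofluorescence with mitochondrial, cell and nuclear markers after fixation, read by laser-scanning cytometry.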
MCF10A rerep = DNA re-replication induction in MCF 10a cells | AID 624296 | actives 2.9% (n = 350,000) | MCF 10A DNA re-replication, Hoechst nuclear intensity, 48 h | Potency, µM (doses to about 46.1 µM), actives largely listed as activators; also: nearly all actives have a fitted effect of over 50% in size
A number is an active result; 0 = inactive; ? = inconclusive; - = not tested or not shown; [ ] = dose if it differs, or a comment. Hits are enriched below; roughly 6.7% of the tested compounds scored in any of these assays. Unless noted, calls follow the shape of the dose curve; as a rule, active = well fitted curve in the direction sought with a large enough effect; inconclusive = small, poorly fitted or top-dose-only effect, or another doubt; inactive = no such curve, though single readings can be large; an effect the other way counts as inactive or inconclusive.

SMILES	KB-3-1 cytotox	SW480 rereplic	KB-V1 MDR tox	PINK1 modulator	MCF10A rerep
CC(=O)N1CCC[C@H]1C(=O)NCC1Cc2cc(-c3cccc(OC(F)(F)F)c3)ccc2O1 (some centres undefined)	-	-	-	0	-
COc1ccc2[nH]cc(CCNc3ncnc4ccc(-c5c(C)noc5C)cc34)c2c1	-	-	-	0	-
CN1C(=O)C2(OCC(CO)([N+](=O)[O-])CO2)c2ccccc21 (centres undefined)	0	?	?	0	?
CCSc1nnc2c(n1)[nH]c1c(C)cccc12	?	0	16.4µM	-	0
COc1ccccc1-c1cnc(C(O)c2ccc(Cl)c(Cl)c2)[nH]1 (centres undefined)	?	-	23µM	0	-
C[C@H]1Cn2cnc(C(=O)Nc3ccccc3)c2C(=O)N1	0	-	0	0	-
Cc1nc(-c2ccccc2)sc1-c1ccc(SCC(=O)NCc2ccc(F)cc2)nn1	0	-	?	0	-
CCOc1ccc(CCNC(=O)Cn2c(C)c3cnn(-c4ccccc4)c(=O)c3c2C)cc1	0	-	0	0	-
CCOc1cccc2sc(N(CCN(C)C)C(=O)CCS(=O)(=O)c3ccccc3)nc12	0	0	0	0	0
CCCN1CN(c2ccccc2)C(=S)N(c2ccccc2)C1	0	3.66µM	0	0	0
CCOCCCN(C(=O)c1ccco1)C(C(=O)NC1CCCC1)c1cccc(OC)c1OC (centres undefined)	0	?	16µM	0	0
Fc1cccc(-c2cc3nc4c(c(N5CCOCC5)n3n2)CCCC4)c1	0	0	26µM	0	0
Cc1scc(-c2n[nH]c(=S)n2C(C)c2ccccc2)c1C (centres undefined)	?	0	?	0	10.3µM
Cc1cc2c(sc3ccccc32)c(C)n1	?	0[9.22 µM]	20.6µM	0	0
CCOc1cc(CNCCSc2nnnn2C)cc(Br)c1OCc1ccc(F)cc1	?	?	18.4µM	0	0
O=C(CN1CCCC1c1cccs1)Nc1cc(S(=O)(=O)N2CCCCC2)ccc1Cl (centres undefined)	0	0	0	0	0
COc1ccc(C2SCCN2C(=S)Nc2ccc(Cl)cc2)cc1 (centres undefined)	?	0	23µM	0	0
CC(NC(=O)Nc1cccc([N+](=O)[O-])c1)(C(F)(F)F)C(F)(F)F	18.4µM	0	?	?	0
O=C(Nc1ccc(Br)cc1)c1cccc(-n2cnnn2)c1	0	0	0	0	?
CCN(C(=O)COC(=O)c1cc(-c2cccc3ccccc23)nc2ccccc12)C1CCS(=O)(=O)C1 (centres undefined)	0	0	18µM	0	0
O=C1OC(C(=O)Nc2cc(C(F)(F)F)ccc2Cl)Cc2ccccc21 (centres undefined)	0	-	0	0	-
Cc1occc1C(=O)N/N=C/c1ccc(OCc2ccccc2)cc1	0	0	0	0	0
COc1ccc(/C=C2\SC(N3CCc4ccccc4C3)=NC2=O)cc1	0	0	?	0	?
Cc1nn(-c2ccccc2)nc1CNC(=O)c1ncoc1-c1ccccc1	0	0	0	0	23.1µM
O=Cc1ccc(O)c2ncccc12	6.5µM	7.3µM	?	0	1.6µM
SMILES	KB-3-1 cytotox	SW480 rereplic	KB-V1 MDR tox	PINK1 modulator	MCF10A rerep
O=C(CSc1nc2ccccc2[nH]1)N1CCN(c2ccccc2)CC1	0	0	16.4µM	?	0
O=C1OCCN1C(=O)[C@H]1[C@H](c2ccc(F)cc2)C(c2cccc(Cl)c2)=NN1c1ccc(Br)cc1	?	1.3µM	0	0	?
COc1cc(OC)cc(C(=O)NCc2ccc3[nH]c(C)cc3c2)c1	0	0	0	0	0.651µM
Cc1cc2c(cc(C(=O)OCC(=O)NCc3ccco3)n2C)s1	5.8µM	10.3µM	3.66µM	0	?
Fc1ccc(C2=NC(c3cccc(C(F)(F)F)c3)=Nc3ccccc3N2)cc1	0	-	0	0	-
CCn1c(C)nc2cc(S(N)(=O)=O)ccc21	0	0	0	0	13µM
CC(=O)Nc1ccc(NC(=O)c2nc(S(=O)(=O)Cc3ccccc3)ncc2Cl)cc1	0	0	0	0	?
CCCCCc1c(-c2cccc(Cl)c2)ncn1CCc1ccccc1OC	0	-	?	0	-
COc1ccc(/C=C2/SC(=S)N(Cc3ccccc3)C2=O)cc1O	0	0	0	0	?
O=C1C(=O)N(C2CCN(C(=O)c3ccc(Cl)cc3)CC2)CCN1Cc1ccc(F)cc1	0	-	0	0	-
CCN(CC)S(=O)(=O)c1ccc2c(c1)c(=O)c(C(=O)NCc1cccs1)cn2C	0	0	6.51µM	0	0
COc1cccc(NC(=O)c2c(-c3ccc(C)cc3)nnc3ccccc23)c1	0	-	0	0	-
COc1ccc2c(c1)C(=O)C(=O)N2CC1COc2ccccc2O1 (centres undefined)	14.6µM	?	?	0	?
O=C(Cc1cscn1)N1CCOc2ccc(CN3CCN(c4ccccn4)CC3)cc2C1	-	-	-	0	-
COCCn1c(SCC(=O)NC2CCCC2)nc2c(c1=O)SCC2	0	0	0	0	0
CC(C)(C)C(=O)NC(NC(=O)C(C)(C)C)c1ccc([N+](=O)[O-])cc1	0	0	?	0	0
COc1ccc(-c2cc(=O)c3cc(F)ccc3[nH]2)cc1	0	0	0	0	?
Cc1ccc(Cl)cc1N1CCN(CC(=O)NC2CCCc3ccccc32)CC1 (centres undefined)	?	0	?	0	?
COc1cccc(CNC(=O)CCCCCn2c(=O)[nH]c3cc(OC)c(OC)cc3c2=O)c1	0	-	0	0	-
COc1ccc(-c2n[nH]c(C)c2-c2cnn(-c3ccccc3)c2)c(O)c1	0	?	?	0	20.6µM
CC(C)(C)n1nnnc1C(c1cccs1)N(Cc1ccc(Cl)cc1)CC1CCCO1 (centres undefined)	23.1µM	0	0	0	?
CCc1ccccc1NC(=O)CN1C(=O)CCc2cc(S(=O)(=O)N3CCCCC3)ccc21	0	-	0	0	-
O=C(N/N=C\c1cc(Cl)ccc1O)c1ccc(S(=O)(=O)N2CCCCC2)cc1	?	7.3µM	?	0	15µM
Cc1ccccc1OCC(=O)NNC(=O)Nc1ccccc1	0	0	0	0	0

Assay outcomes (PubChem BioAssay)
